According to PubChem BioAssay (Tox21):
“And” between values parts separate entries of the source, which are not always exact repeats. Equal values may be shown once. Records with an inconclusive call do not appear. Some structures have more than one record in an assay (separate samples or runs), and their calls can disagree. The source made the active and inactive calls. Unless noted, the call rests on the fitted dose curve; in most records, active means well fitted curve in the direction sought with a large enough effect in the repeat runs; inconclusive means weak or mixed curves; inactive means no such curve, though single readings can be large; an effect the other way counts as inactive or inconclusive.

Experiments:
[1] = qHTS assay to identify small molecule agonists of the peroxisome proliferator-activated receptor delta (PPARd) signaling pathway - cell viability counter screen (AID 743211); further: nearly all actives have a fitted effect of over 55% in size; further: potency means the concentration at half of the fitted maximal effect
Outline: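 Multiplexed format: after the 2 h room-temperature LiveBLAzer B/G FRET step, CellTiter-Glo was added to the same wells. Luminescence after 30 min gave cell viability; compound exposure was 17 h at 37C.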

[2] = molecular target: Peroxisome proliferator-activated receptor delta (Homo sapiens) (UniProt Q03181); test: qHTS assay to identify small molecule agonists of the peroxisome proliferator-activated receptor delta (PPARd) signaling pathway (AID 743212; calls by dose curve; further: on the % scale 0 is the no-effect control and ±100 the full control effect)
Outline: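 Cells expressing a UAS-driven beta-lactamase reporter (PPARd-bla HEK293H) were given test compounds after a 5 h settle and kept at 37 C. Reporter activity was then measured as FRET fluorescence using LiveBLAzer B/G substrate.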

[3] = qHTS assay to identify small molecule antagonists of the peroxisome proliferator-activated receptor delta (PPARd) signaling pathway - cell viability counter screen (AID 743213); further: nearly all actives have a fitted effect of over 50% in size; further: potency means the concentration at half of the fitted maximal effect
Outline: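 PPARd-bla HEK293H cells (3000/well) got compound plus 300 nM L165041 agonist for 17 h at 37 C. Viability in the same wells came from CellTiter-Glo luminescence after 30 min at room temperature.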

[4] = molecular target: Peroxisome proliferator-activated receptor delta (Homo sapiens) (UniProt Q03181); test: qHTS assay to identify small molecule antagonists of the peroxisome proliferator-activated receptor delta (PPARd) signaling pathway (AID 743215; active means well fitted inhibition curve with a large enough effect in the signal ratio in the repeat runs, not every such curve was filed as active; the % refers to the signal ratio;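 further: cells stimulated with agonist L165041 at 300 nM final during compound exposure; series mostly up to about 62 µM; on the % scale 0 is the no-effect control and ±100 the full control effect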)
Outline: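 Here, a reporter line (HEK293H, beta-lactamase under a UAS) measures PPARd signaling. Compounds are tested against agonist L165041 at 300 nM final concentration over 17 h at 37 C, with fluorescence read after substrate.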

[5] = molecular target: Bile acid receptor (Homo sapiens) (UniProt Q96RI1); test: qHTS assay to identify small molecule antagonists of the farnesoid-X-receptor (FXR) signaling pathway (AID 743217; active means well fitted inhibition curve with a large enough effect in the signal ratio in the repeat runs, not every such curve was filed as active; the % refers to the signal ratio; further: on the % scale 0 is the no-effect control and ±100 the full control effect)
Outline: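 Test compounds are pin-transferred onto FXR-bla HEK 293T cells, then chenodeoxycholic acid is added at 50 uM final. After 16 h at 37 °C, LiveBLAzer B/G substrate is applied for 2 h at room temperature and fluorescence read.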

[6] = qHTS assay to identify small molecule agonists of the farnesoid-X-receptor (FXR) signaling pathway - cell viability counter screen (AID 743218); further: nearly all actives have a fitted effect of over 45% in size; further: potency means the concentration at half of the fitted maximal effect
Outline: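 Quantitative HTS counter screen measuring ATP-based viability via CellTiter-Glo luminescence in HEK 293T cells carrying a UAS-driven beta-lactamase reporter, after 16 h compound exposure at 37 C.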

[7] = molecular target: Bile acid receptor (Homo sapiens) (UniProt Q96RI1); test: qHTS assay to identify small molecule agonists of the farnesoid-X-receptor (FXR) signaling pathway (AID 743220; active means well fitted activation curve with a large enough effect in the signal ratio in the repeat runs, not every such curve was filed as active; the % refers to the signal ratio; further: on the % scale 0 is the no-effect control and ±100 the full control effect)
Outline: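 FXR-UAS-bla HEK 293T cells carrying a UAS-driven beta-lactamase reporter were plated for 5 h at 37C/5% CO2, then exposed to DMSO-dissolved Tox21 10K compounds for 16 h at 37C. A LiveBLAzer B/G FRET substrate was loaded for 2 h at room temperature before fluorescence reading.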

[8] = qHTS assay to identify small molecule antagonists of the farnesoid-X-receptor (FXR) signaling pathway - cell viability counter screen (AID 743221; active means well fitted cell-killing curve with a large enough effect in the repeat runs, not every such curve was filed as active; further: nearly all actives have a fitted effect of over 50% in size; further: potency means the concentration at half of the fitted maximal effect)
Outline: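 CellTiter-Glo, 30 min RT, luminescence; same wells as the LiveBLAzer FRET read. Cells: FXR-UAS-bla HEK 293T. Treatment: compound with chenodeoxycholic acid 50 uM final, 16 h at 37 C.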

[9] = molecular target: Vitamin D3 receptor (Homo sapiens) (UniProt P11473); test: qHTS assay to identify small molecule agonists of the vitamin D receptor (VDR) signaling pathway (AID 743222; calls by dose curve; further: on the % scale 0 is the no-effect control and ±100 the full control effect)
Outline: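 Tox21 cell reporter format: VDR-bla line, 16 h compound exposure in 5% CO2 at 37C, then fluorescence intensity after 2 h with LiveBLAzer B/G FRET substrate.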

[10] = molecular target: Vitamin D3 receptor (Homo sapiens) (UniProt P11473); test: qHTS assay to identify small molecule antagonists of the vitamin D receptor (VDR) signaling pathway (AID 743223; active means well fitted inhibition curve with a large enough effect in the signal ratio in the repeat runs, not every such curve was filed as active; the % refers to the signal ratio; further: on the % scale 0 is the no-effect control and ±100 the full control effect)
Outline: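 After VDR-bla cells are plated and left 4 h at 37C, DMSO-dissolved compounds and 3 nM (final) calcitriol agonist are added. Incubation continues 16 h at 37C; FRET beta-lactamase substrate then develops 2 h at room temperature.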

[11] = qHTS assay to identify small molecule agonists of the vitamin D receptor (VDR) signaling pathway - cell viability counter screen (AID 743224); further: nearly all actives have a fitted effect of over 50% in size; further: potency means the concentration at half of the fitted maximal effect
Outline: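 CellTiter-Glo viability readout on VDR-bla cells, measured after 16 h of compound treatment at 37C in the same wells.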

[12] = qHTS assay to identify small molecule antagonists of the vitamin D receptor (VDR) signaling pathway - cell viability counter screen (AID 743225); further: nearly all actives have a fitted effect of over 50% in size; further: potency means the concentration at half of the fitted maximal effect
Outline: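 Cytotoxicity toward the VDR-bla HEK 293T line was scored by ATP-based CellTiter-Glo luminescence, read in the wells already used for the beta-lactamase readout after 16 h compound treatment under 3 nM 1-alpha,25-dihydroxyvitamin D3 stimulation.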

[13] = qHTS assay to identify small molecule agonists of the NFkB signaling pathway (AID 1159509; active means well fitted curve in the direction sought with a large enough effect in the signal ratio in the repeat runs, not every such curve was filed as active; the % refers to the signal ratio)
Outline: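 Agonist activity was read as beta-lactamase-driven FRET change (460 and 530 nm emission, 405 nm excitation) following 1.5 hr substrate loading at room temperature. Beforehand, ME-180 NFkB-bla reporter cells were treated with compounds for 5 hr at 37 C.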

[14] = qHTS assay to identify small molecule agonists of the endoplasmic reticulum stress response signaling pathway (AID 1159516; active means well fitted activation curve with a large enough effect in the signal ratio in the repeat runs, not every such curve was filed as active; the % refers to the signal ratio; further: on the % scale 0 is the no-effect control and ±100 the full control effect)
Outline: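 Fluorescence at 460 and 530 nm (405 nm excitation) reports beta-lactamase from an ER stress response element in HeLa cells treated 5 hr at 37 C.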

[15] = qHTS assay to identify small molecule agonists of the endoplasmic reticulum stress response signaling pathway - cell viability counter screen (AID 1159517; calls by dose curve)
Outline: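 Cpd-treated ESRE-bla HeLa (5 hr, 37 C) → LiveBLAzer 2 hr RT → CellTiter-Glo 30 min RT → luminescence.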

[16] = qHTS assay to identify small molecule antagonists of the retinoid-related orphan receptor gamma (ROR-gamma) signaling pathway - cell viability counter screen (AID 1159520); further: nearly all actives have a fitted effect of over 50% in size; further: potency means the concentration at half of the fitted maximal effect
Outline: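 Tet-on ROR gamma CHO cells (1,000/well) were plated 4 hr, given compounds in DMSO for 2 hr at 37 C, then induced with 1 uM final doxycycline for 16 hr. Viability was read as ATP by CellTiter-Glo luminescence after 30 min.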

[17] = molecular target: Nuclear receptor ROR-gamma (Homo sapiens) (UniProt P51449); test: qHTS assay to identify small molecule antagonists of the retinoid-related orphan receptor gamma (ROR-gamma) signaling pathway (AID 1159521; further: nearly all actives have a fitted effect of over 50% in size; further: potency means the concentration at half of the fitted maximal effect)
Outline: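 Readout: ONE-Glo luciferase luminescence, 30 min at room temperature. System: Tet-on RORγ CHO, RORE-LUC. Sequence: compound 2 h, doxycycline 1 uM final, 16 h at 37 C.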

[18] = qHTS assay to identify small molecule agonists of the AP-1 signaling pathway - cell viability counter screen (AID 1159525; calls by dose curve; further: nearly all actives have a fitted effect of over 55% in size)
Outline: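 Each titration point was normalised to DMSO and tetra n-octyl ammonium bromide controls. The read was Cell Titer Glo luminescence after 30 min at RT, following 5 h compound exposure of ME-180 AP-1-bla cells at 37 °C.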

[19] = qHTS assay to identify small molecule agonists of the AP-1 signaling pathway (AID 1159526; calls by dose curve; further: on the % scale 0 is the no-effect control and ±100 the full control effect)
[20] = qHTS assay to identify small molecule agonists of the NFkB signaling pathway - cell viability counter screen (AID 1159515; calls by dose curve; further: series mostly up to about 61 µM; on the % scale 0 is the no-effect control and ±100 the full control effect; nearly all actives have a fitted effect of over 55% in size)
Outline: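 Tox21 library compounds were tested for cytotoxicity against NFkB-bla ME-180 cells during a 5 hr exposure at 37 C. CellTiter-Glo luminescence served as the viability read-out.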

Chain of Vitamin D3 receptor (Homo sapiens) (P11473 whole entry, looked up): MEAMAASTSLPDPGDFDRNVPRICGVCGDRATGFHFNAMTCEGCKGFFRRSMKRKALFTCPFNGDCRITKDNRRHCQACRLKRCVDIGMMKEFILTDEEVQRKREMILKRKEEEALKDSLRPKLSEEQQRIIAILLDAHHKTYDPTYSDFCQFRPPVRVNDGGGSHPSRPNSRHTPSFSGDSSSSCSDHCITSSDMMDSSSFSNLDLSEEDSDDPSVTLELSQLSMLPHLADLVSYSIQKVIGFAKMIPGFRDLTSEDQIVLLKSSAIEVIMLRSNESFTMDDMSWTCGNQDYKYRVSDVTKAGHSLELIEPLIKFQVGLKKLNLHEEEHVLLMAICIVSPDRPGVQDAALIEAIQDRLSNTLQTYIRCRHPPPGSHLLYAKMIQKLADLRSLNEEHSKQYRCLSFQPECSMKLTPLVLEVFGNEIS
Chain of Bile acid receptor (Homo sapiens) (Q96RI1 whole entry, looked up): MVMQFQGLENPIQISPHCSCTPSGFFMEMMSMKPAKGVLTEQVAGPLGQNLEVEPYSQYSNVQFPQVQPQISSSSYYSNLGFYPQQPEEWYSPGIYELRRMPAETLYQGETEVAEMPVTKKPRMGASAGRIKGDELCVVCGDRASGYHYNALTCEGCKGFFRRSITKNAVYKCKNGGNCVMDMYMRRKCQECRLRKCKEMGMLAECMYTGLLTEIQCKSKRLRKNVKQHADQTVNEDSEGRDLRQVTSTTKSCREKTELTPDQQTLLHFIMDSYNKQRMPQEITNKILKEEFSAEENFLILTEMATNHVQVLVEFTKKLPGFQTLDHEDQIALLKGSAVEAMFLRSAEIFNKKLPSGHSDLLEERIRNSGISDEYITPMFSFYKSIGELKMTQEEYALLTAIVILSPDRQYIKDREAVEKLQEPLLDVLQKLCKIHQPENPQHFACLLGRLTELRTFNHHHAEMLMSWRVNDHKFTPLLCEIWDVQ
Chain of Peroxisome proliferator-activated receptor delta (Homo sapiens) (Q03181 whole entry, looked up): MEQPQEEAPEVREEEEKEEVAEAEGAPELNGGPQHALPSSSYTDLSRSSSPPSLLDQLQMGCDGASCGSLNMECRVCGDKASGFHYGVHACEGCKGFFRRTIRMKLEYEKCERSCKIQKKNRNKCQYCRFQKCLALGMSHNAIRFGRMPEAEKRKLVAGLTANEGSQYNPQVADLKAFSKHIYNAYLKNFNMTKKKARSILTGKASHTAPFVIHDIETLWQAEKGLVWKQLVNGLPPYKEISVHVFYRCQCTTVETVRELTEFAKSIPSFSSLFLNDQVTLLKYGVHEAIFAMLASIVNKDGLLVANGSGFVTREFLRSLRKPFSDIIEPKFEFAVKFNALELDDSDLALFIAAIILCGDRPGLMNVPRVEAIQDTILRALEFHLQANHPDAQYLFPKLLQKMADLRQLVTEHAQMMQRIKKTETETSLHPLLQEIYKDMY

CN(C)c1nc(N(C)C)nc(N(C)C)n1
inactive: Potency [1] | outcome [2] | Potency [3] | Potency [4] | Potency [5] | viability change, negative = cytotoxic [6] -6.22% [at 5.95 µM] | outcome [7] | Potency [8] | outcome [9] | outcome [10] | Potency [11] | Potency [12] | outcome [13] | Potency [14] | Potency [15] | Potency [16] | Potency [17] | Potency [18] | outcome [19]

CNCCCC12CCC(c3ccccc31)c1ccccc12
21.9 µM (active) and inactive: Potency [11]
19.5 µM (active) and inactive: Potency [6]
active: Potency [1] 17.4 µM and 29.8 µM | Potency [3] 9.77 µM and 16.8 µM | Potency [8] 38.9 µM | Potency [12] 15.5 µM
61.1 µM (active) and inactive: Potency [16]
inactive: outcome [2] | outcome [10] | outcome [13] | Potency [20] | Potency [14] | Potency [18]
34.4 µM (active) and inactive: Potency [17]

CC(C)(C)NC(=O)[C@H]1CC[C@H]2[C@@H]3CC[C@H]4NC(=O)C=C[C@]4(C)[C@H]3CC[C@]12C
inactive: Potency [1] | outcome [2] | Potency [3] | Potency [4] | Potency [6] | outcome [7] | Potency [8] | outcome [9] | Potency [11] | Potency [12] | outcome [13] | Potency [14] | Potency [15] | Potency [16] | Potency [17] | Potency [18] | outcome [19]

O=C(COc1ccc(Cl)cc1)N1CCN(Cc2ccc3c(c2)OCO3)CC1
inactive: outcome [2] | Potency [3] | Potency [4] | outcome [9] | outcome [10] | Potency [11] | Potency [12] | outcome [13] | Potency [20] | Potency [14] | Potency [15] | Potency [17] | outcome [19]

c1cc(-c2ccncc2)ccn1
inactive: Potency [1] | outcome [2] | Potency [3] | Potency [4] | Potency [6] | outcome [9] | outcome [10] | Potency [11] | Potency [12] | outcome [13] | Potency [20] | Potency [14] | Potency [15] | Potency [17] | outcome [19]

CCCCOCCOCCO
inactive: Potency [1] | Potency [3] | Potency [6] | outcome [9] | outcome [10] | Potency [11] | Potency [12] | outcome [13] | Potency [20] | Potency [14] | Potency [15] | Potency [17] | outcome [19]
